Data as given in PubChem BioAssay (Tox21).
Inconclusive results are not listed. A call without a number means that no potency is given here. Activity calls are given as the source filed them. Calls follow the shape of the dose curve; as a rule, active = well fitted curve in the direction sought with a large enough effect in the repeat runs; inconclusive = weak or mixed curves; inactive = no such curve, though single readings can be large; an effect the other way counts as inactive or inconclusive.

Assay: qHTS assay to identify small molecule antagonists of the thyroid receptor (TR) signaling pathway - cell viability counter screen (AID 743064); also: nearly all actives have a fitted effect of over 50% in size
Conditions: GH3.TRE-Luc viability, CellTiter-Fluor, 24 h; series mostly up to 70.3 µM
Outline: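 Counter screen for cytotoxicity: compound plus T3 (1 nM final) on GH3.TRE-Luc cells, 23.5 h at 37 °C, then fluorescence viability readout with CellTiter-Fluor.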
Potency is read from the fitted curve at half-maximal effect.

Structure (SMILES) | Potency
Cc1ccc(C(=O)C(C)CN2CCCCC2)cc1 (stereo not given) | inactive
ClC(Cl)(Cl)c1ccc(C(Cl)(Cl)Cl)cc1 | inactive
COC(=O)C(C)=O | inactive
C=C(C)C(=O)OCCN(C)C | inactive
CC(=O)N(O)CCCCCNC(=O)CCC(=O)N(O)CCCCCNC(=O)CCC(=O)N(O)CCCCCN | inactive
C[C@H](CCC(=O)O)[C@H]1CC[C@H]2[C@@H]3[C@H](O)C[C@@H]4C[C@H](O)CC[C@]4(C)[C@H]3CC[C@]12C | inactive
CCCCCCCCCCCCCCC1CO1 (stereo not given) | inactive
CC(C)NCC(O)COc1ccc(CC(N)=O)cc1 (stereo not given) | inactive
NCCCN(CCO)CCO | inactive
CCCCCCCCCCCCCCCBr | inactive
COc1ccc([C@@H]2Sc3ccccc3N(CCN(C)C)C(=O)[C@@H]2OC(C)=O)cc1 | 23.7 µM (active)
Cc1ncsc1CCO | inactive
O=C(Nc1ccccc1)OCC(CN1CCCCC1)OC(=O)Nc1ccccc1 (stereo not given) | 10.1 µM (active)
CC(C(=O)O)c1ccc(-c2ccccc2)c(F)c1 (stereo not given) | inactive
O=C(C(=O)c1ccc(Br)cc1)c1ccc(Br)cc1 | inactive
OCC1CC2CC1C1CCC(CO)C21 (stereo not given) | inactive
CCCCCCCCCO | inactive
CCCCCCCCC(CO)CCCCCC (stereo not given) | inactive
CC(=O)CC(=O)c1ccccc1 | inactive

Structure (SMILES) | Potency
CC[C@H](C)[C@@H](C(=O)O)n1sc2ccccc2c1=O | inactive
N=C(N=C(N)N)N1CCOCC1 | inactive
N[C@H]1C(O)O[C@H](CO)[C@H](O)[C@@H]1O (stereo not given in full) | inactive
O=C(O)COC(=O)Cc1ccccc1Nc1c(Cl)cccc1Cl | inactive
CC(C)(C)C1CCCCC1O (stereo not given) | inactive
N#CCCNCCC#N | inactive
NCCCOCCOCCOCCCN | inactive
N#CCc1cccc(C(F)(F)F)c1 | inactive
Cc1ccc(C(N)=O)cc1N | inactive
C=CC[N+]1([C@H]2C[C@H]3[C@@H]4CC[C@H]5C[C@H](OC(C)=O)[C@@H](N6CCCCC6)C[C@]5(C)[C@H]4CC[C@]3(C)[C@H]2OC(=O)CC)CCCCC1 | inactive
CN(C)CCCOc1nn(Cc2ccccc2)c2ccccc12 | 8.04 µM (active)
CC(=O)NCCCS(=O)(=O)O | inactive
CCOC(=O)CC(C)C | inactive
CC(=O)SCc1ccco1 | inactive
Cn1c(=O)c2c(ncn2CC(O)CO)n(C)c1=O (stereo not given) | inactive
CCOC(=O)CC(=O)c1cc(F)c(Cl)nc1Cl | inactive
Nc1nc(N)c2nc(CNc3ccc(C(=O)N[C@@H](CCC(=O)O)C(=O)O)cc3)cnc2n1 | inactive
COCCOCCOCCOCCOC | inactive
O=C(Cl)c1ccc([N+](=O)[O-])cc1 | inactive

Assay: qHTS assay to identify small molecule antagonists of the thyroid receptor (TR) signaling pathway (AID 743065); also: nearly all actives have a fitted effect of over 55% in size
Conditions: GH3.TRE-Luc, T3-stimulated luciferase inhibition, 23.5 h; series mostly up to 70.3 µM
Outline: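 GH3.TRE-Luc rat pituitary cells (two TREs driving luciferase) were dosed with compound, then stimulated with 1 nM T3 (final) for 23.5 h at 37 C. ONE-Glo luminescence was the read-out, with CellTiter-Fluor fluorescence as the cytotoxicity counter-screen.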

Structure (SMILES) | Potency
Cc1ccc(C(=O)C(C)CN2CCCCC2)cc1 (stereo not given) | inactive
ClC(Cl)(Cl)c1ccc(C(Cl)(Cl)Cl)cc1 | inactive
COC(=O)C(C)=O | inactive
C=C(C)C(=O)OCCN(C)C | inactive
CC(=O)N(O)CCCCCNC(=O)CCC(=O)N(O)CCCCCNC(=O)CCC(=O)N(O)CCCCCN | inactive
C[C@H](CCC(=O)O)[C@H]1CC[C@H]2[C@@H]3[C@H](O)C[C@@H]4C[C@H](O)CC[C@]4(C)[C@H]3CC[C@]12C | inactive
CCCCCCCCCCCCCCC1CO1 (stereo not given) | inactive
CC(C)NCC(O)COc1ccc(CC(N)=O)cc1 (stereo not given) | inactive
NCCCN(CCO)CCO | inactive
CCCCCCCCCCCCCCCBr | inactive
Cc1ncsc1CCO | inactive
O=C(Nc1ccccc1)OCC(CN1CCCCC1)OC(=O)Nc1ccccc1 (stereo not given) | 10.1 µM (active)
CC(C(=O)O)c1ccc(-c2ccccc2)c(F)c1 (stereo not given) | inactive
O=C(C(=O)c1ccc(Br)cc1)c1ccc(Br)cc1 | inactive
OCC1CC2CC1C1CCC(CO)C21 (stereo not given) | inactive
CCCCCCCCCO | inactive
CCCCCCCCC(CO)CCCCCC (stereo not given) | inactive
CC(=O)CC(=O)c1ccccc1 | inactive
CC[C@H](C)[C@@H](C(=O)O)n1sc2ccccc2c1=O | inactive

Structure (SMILES) | Potency
N=C(N=C(N)N)N1CCOCC1 | inactive
N[C@H]1C(O)O[C@H](CO)[C@H](O)[C@@H]1O (stereo not given in full) | inactive
O=C(O)COC(=O)Cc1ccccc1Nc1c(Cl)cccc1Cl | inactive
CC(C)(C)C1CCCCC1O (stereo not given) | inactive
N#CCCNCCC#N | inactive
NCCCOCCOCCOCCCN | inactive
N#CCc1cccc(C(F)(F)F)c1 | inactive
Cc1ccc(C(N)=O)cc1N | inactive
C=CC[N+]1([C@H]2C[C@H]3[C@@H]4CC[C@H]5C[C@H](OC(C)=O)[C@@H](N6CCCCC6)C[C@]5(C)[C@H]4CC[C@]3(C)[C@H]2OC(=O)CC)CCCCC1 | inactive
CN(C)CCCOc1nn(Cc2ccccc2)c2ccccc12 | 9.02 µM (active)
CC(=O)NCCCS(=O)(=O)O | inactive
CCOC(=O)CC(C)C | inactive
CC(=O)SCc1ccco1 | inactive
Cn1c(=O)c2c(ncn2CC(O)CO)n(C)c1=O (stereo not given) | inactive
CCOC(=O)CC(=O)c1cc(F)c(Cl)nc1Cl | inactive
Nc1nc(N)c2nc(CNc3ccc(C(=O)N[C@@H](CCC(=O)O)C(=O)O)cc3)cnc2n1 | 0.0571 µM (active)
COCCOCCOCCOCCOC | inactive
O=C(Cl)c1ccc([N+](=O)[O-])cc1 | inactive
